Where two headings read alike, the source gives them in different places.
What was measured:
EPHA2 = settings: concentration: 1 μM, replicates: in singlicate; n = 1
EPHA3 = settings: concentration: 1 μM, replicates: in singlicate; n = 1
EPHA4 = settings: concentration: 1 μM, replicates: in singlicate; n = 1
EPHA5 = settings: concentration: 1 μM, replicates: in singlicate; n = 1
EPHA6 = settings: n = 1
EPHA7 = settings: concentration: 1 μM, replicates: in singlicate; n = 1
EPHA8 = settings: concentration: 1 μM, replicates: in singlicate; n = 1
EPHB1 = settings: concentration: 1 μM, replicates: in singlicate; n = 1
EPHB2 = settings: concentration: 1 μM, replicates: in singlicate; n = 1
EPHB3 = settings: concentration: 1 μM, replicates: in singlicate; n = 1
[1] = concentration: 1 μM, replicates: in singlicate
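Also: KINOMEscan kinase panel screen.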

| Compound | %Inh (EPHA2) | %Inh (EPHA3) | %Inh (EPHA4) | %Inh (EPHA5) | %Inh (EPHA6; [1]) | %Inh (EPHA7) | %Inh (EPHA8) | %Inh (EPHB1) | %Inh (EPHB2) | %Inh (EPHB3) | %Inh (EPHA6; 1 µM) |
| --- | --- | --- | --- | --- | --- | --- | --- | --- | --- | --- | --- |
| COc1cccc(NC(=O)Nc2ccc(C)c(-c3ccc(C(=O)Nc4ccncc4)cc3)c2)c1 [GSK1398474] | 1% | 5% | 15% | 2% | 13% | 13% | 25% | 10% | 4% | 18% | – |
| COc1ccc(Nc2nccc(N3CCC(NC(=O)c4cc5ccccc5s4)C3)n2)cc1 (stereo not shown) [GSK1379738] | 0% | 0% | 8% | 0% | 1% | 7% | 13% | 20% | 12% | 11% | – |
| CSc1ccc(-c2nc3n(c2-c2ccncc2)CCC3)cc1 [SKF-105561] | 0% | 5% | 14% | 0% | 0% | 9% | 0% | 0% | 0% | 8% | – |
| CCn1c(-c2ccccc2)nc2cnccc21 [SB-733416] | 10% | 0% | 24% | 10% | 29% | 7% | 5% | 7% | 15% | 26% | – |
| CN1c2ccc(-c3ccc(C(N)=O)cc3)cc2-c2[nH]ncc2S1(=O)=O | 0% | 0% | 0% | 4% | 5% | 0% | 0% | 0% | 0% | 5% | – |
| Cc1ccc(NC(=O)Nc2ccc(Cl)c(C(F)(F)F)c2)cc1-c1ccc(C(=O)Nc2ccncc2)cc1 [GSK1398470] | 17% | 19% | 7% | 7% | 20% | 15% | 26% | 23% | 17% | 19% | – |
| Fc1ccc(-c2nc[nH]c2-c2ccncc2)cc1 [SB-217360] | 0% | 9% | 4% | 0% | 1% | 0% | 5% | 1% | 0% | 0% | – |
| Fc1ccc(-c2nn3cccc(F)c3c2-c2ccncc2)cc1 [GW475620] | 12% | 2% | 15% | 13% | 38% | 0% | 4% | 8% | 0% | 31% | – |
| Cc1ccccc1Cn1ccn2c(=O)cc(N3CCOCC3)nc12 [GSK2269905] | 4% | 0% | 19% | 0% | 14% | 0% | 11% | 10% | 0% | 20% | – |
| CS(=O)(=O)CCNCc1nc(-c2ccc3ncnc(Nc4ccc5c(cnn5Cc5ccccc5)c4)c3c2)cs1.Cl.Cl [GW569716] | 0% | 0% | 6% | 8% | 7% | 4% | 11% | 0% | 0% | 13% | – |
| Nc1nccc(-c2c(-c3ccc(F)cc3)ncn2C2CCN(Cc3ccccc3)CC2)n1 [SB-219980] | 0% | 0% | 4% | 21% | 24% | 0% | 1% | 9% | 0% | 20% | – |
| FC(F)(F)c1ccccc1-c1cc(-c2c[nH]nc2-c2ccccn2)ccn1 [GW679396] | 0% | 0% | 2% | 0% | 0% | 6% | 17% | 24% | 7% | 2% | – |
| Cc1ccc(NC(=O)Nc2ccc(Cl)cc2)cc1-c1ccc(C(=O)Nc2ccncc2)cc1 [GSK1398472] | 43% | 0% | 41% | 2% | 36% | 7% | 34% | 16% | 11% | 25% | – |
| O=c1cc(N2CCOCC2)nc2n(Cc3cccc(Cl)c3Cl)c3ccccc3n12 [GSK2299009] | 8% | 5% | 14% | 1% | 6% | 19% | 25% | 26% | 61% | 20% | – |
| COc1ccc2cc(-c3nc(-c4ccccc4C(C)C)[nH]c3-c3ccncc3)ccc2c1 [SB-660566] | 0% | 0% | 25% | 0% | 30% | 15% | 13% | 4% | 15% | 28% | – |
| COc1ccc(CSc2nnc(-c3ccc4c(c3)CCO4)o2)cc1 | 0% | 1% | 18% | 0% | 6% | 0% | 0% | 0% | 0% | 12% | – |
| CC(=O)c1c(C)c2cnc(Nc3ccn(C)n3)nc2n(C2CCCC2)c1=O | 0% | 0% | 0% | 0% | 0% | 0% | 0% | 0% | 15% | 0% | – |

| Compound | %Inh (EPHA2) | %Inh (EPHA3) | %Inh (EPHA4) | %Inh (EPHA5) | %Inh (EPHA6; [1]) | %Inh (EPHA7) | %Inh (EPHA8) | %Inh (EPHB1) | %Inh (EPHB2) | %Inh (EPHB3) | %Inh (EPHA6; 1 µM) |
| --- | --- | --- | --- | --- | --- | --- | --- | --- | --- | --- | --- |
| CS(=O)(=O)Cc1ccc(Nc2nccc(-c3c(-c4cccc(NC(=O)C5CCCCC5)c4)nn4ncccc34)n2)cc1 [GSK350559] | 51% | 16% | 14% | 0% | – | 15% | 15% | 2% | 3% | 5% | 2% |
| CNc1nc(-c2ccc3c(N)n[nH]c3c2)cc(N2C[C@@H](C(=O)NC3CCCCC3)OC[C@H]2C)n1 [GSK2375584] | 0% | 0% | 8% | 0% | 1% | 8% | 13% | 7% | 0% | 11% | – |
| CNC(=O)c1ccc(C)c(-n2c(C)cc(OCc3ccc(F)cc3F)c(Br)c2=O)c1 | 0% | 0% | 0% | 0% | 0% | 0% | 0% | 0% | 6% | 0% | – |
| CC(=O)c1cccc(NC(=O)NC2CCN(c3ccnc(Nc4ccc(F)cc4)n3)C2)c1 (stereo not shown) [GSK1379710] | 0% | 19% | 6% | 0% | 7% | 6% | 14% | 8% | 11% | 7% | – |
| COc1cc2ncnc(Nc3cccc(Br)c3)c2cc1OC.Cl [GI230329] | 13% | 33% | 0% | 0% | 41% | 7% | 12% | 20% | 9% | 1% | – |
| COc1ccc(Nc2nccc(N3CCC(NC(=O)C(C)c4ccc(Cl)cc4)C3)n2)cc1 (stereo not shown) [GSK1379735] | 25% | 9% | 14% | 0% | 11% | 18% | 17% | 13% | 0% | 9% | – |
| COC(=O)c1cccc(NC(=O)NC2CCN(c3ccnc(Nc4ccc(OC)cc4)n3)C2)c1 (stereo not shown) [GSK1379746] | 6% | 0% | 4% | 0% | 0% | 3% | 12% | 21% | 8% | 5% | – |
| CNc1nc(-c2ccc3c(N)n[nH]c3c2)cc(N2C[C@@H](C(=O)Nc3ccccc3)CC[C@H]2C)n1 [GSK2298859] | 0% | 18% | 8% | 0% | 0% | 1% | 5% | 0% | 0% | 9% | – |
| Nc1ncnc2occ(-c3ccc4c(c3)CCN4C(=O)Cc3cc(F)ccc3F)c12 [GSK2645446] | 0% | 12% | 0% | 0% | 0% | 0% | 0% | 0% | 6% | 0% | – |
| Cc1ccc(NC(=O)c2ccc(Cl)cc2)cc1-c1ccc(C(=O)Nc2ccncc2)cc1 [GSK1398467] | 9% | 81% | 11% | 0% | 0% | 4% | 18% | 19% | 7% | 8% | – |
| COc1ccc(CSc2nnc(-c3ccc4ncsc4c3)o2)cc1C(F)(F)F | 3% | 3% | 1% | 0% | 20% | 0% | 0% | 0% | 0% | 14% | – |
| Cc1ccc(NC(=O)Nc2ccccc2)cc1-c1ccc(C(=O)Nc2ccncc2)cc1 [GSK1398471] | 17% | 4% | 32% | 0% | 15% | 5% | 36% | 11% | 13% | 15% | – |
| COC(=O)c1cccc(NC(=O)NC2CCN(c3ccnc(Nc4ccc(F)cc4)n3)C2)c1 (stereo not shown) [GSK1379725] | 16% | 0% | 5% | 0% | 0% | 0% | 0% | 8% | 14% | 0% | – |
| COc1ccc(CSc2nnc(-c3ccc4nccn4c3)o2)cc1C(F)(F)F | 7% | 8% | 11% | 10% | 9% | 15% | 16% | 17% | 0% | 7% | – |
| Cl.Cl.Cl.N#Cc1ccc(CCNc2nccc(-c3cccc(CN4CCNCC4)c3)n2)cc1 [GSK2137462] | 8% | 14% | 13% | 0% | 3% | 9% | 14% | 18% | 0% | 15% | – |
| Cn1cnc2c(N)ncnc21 [SKF-97623] | 0% | 0% | 0% | 9% | 0% | 0% | 0% | 0% | 0% | 0% | – |
| CCc1ccc(-c2ccc3c(c2)-c2n[nH]cc2S(=O)(=O)N3C)cc1 | 2% | 0% | 0% | 5% | 0% | 0% | 0% | 0% | 10% | 0% | – |
